Experimental data taken from ChEMBL document CHEMBL3988442, “University of Dundee, Small-Polar-MMV Screening Library” (2021).
For some assays here: Measured potencies and affinities stand elsewhere.

Columns and labels:
Parameters in all cases: scale not given: direction of the effect not stated beside the values
[1] = molecular target: Protein translocase subunit SecA (Escherichia coli (strain K12)) (UniProt P10408); test: Assay to Identify E. coli SecA ATPase Inhibitors; type: functional; conditions: 30 µM
[2] = molecular target: T1, Ubiquitin-activating enzyme e1, putative (Leishmania donovani (strain BPK282A1)) (UniProt E9BSI1); test: Leishmania donovani Ubiquitin Activating Enzyme (LdE1); type: functional; conditions: 30 µM
T1 sequence (whole entry): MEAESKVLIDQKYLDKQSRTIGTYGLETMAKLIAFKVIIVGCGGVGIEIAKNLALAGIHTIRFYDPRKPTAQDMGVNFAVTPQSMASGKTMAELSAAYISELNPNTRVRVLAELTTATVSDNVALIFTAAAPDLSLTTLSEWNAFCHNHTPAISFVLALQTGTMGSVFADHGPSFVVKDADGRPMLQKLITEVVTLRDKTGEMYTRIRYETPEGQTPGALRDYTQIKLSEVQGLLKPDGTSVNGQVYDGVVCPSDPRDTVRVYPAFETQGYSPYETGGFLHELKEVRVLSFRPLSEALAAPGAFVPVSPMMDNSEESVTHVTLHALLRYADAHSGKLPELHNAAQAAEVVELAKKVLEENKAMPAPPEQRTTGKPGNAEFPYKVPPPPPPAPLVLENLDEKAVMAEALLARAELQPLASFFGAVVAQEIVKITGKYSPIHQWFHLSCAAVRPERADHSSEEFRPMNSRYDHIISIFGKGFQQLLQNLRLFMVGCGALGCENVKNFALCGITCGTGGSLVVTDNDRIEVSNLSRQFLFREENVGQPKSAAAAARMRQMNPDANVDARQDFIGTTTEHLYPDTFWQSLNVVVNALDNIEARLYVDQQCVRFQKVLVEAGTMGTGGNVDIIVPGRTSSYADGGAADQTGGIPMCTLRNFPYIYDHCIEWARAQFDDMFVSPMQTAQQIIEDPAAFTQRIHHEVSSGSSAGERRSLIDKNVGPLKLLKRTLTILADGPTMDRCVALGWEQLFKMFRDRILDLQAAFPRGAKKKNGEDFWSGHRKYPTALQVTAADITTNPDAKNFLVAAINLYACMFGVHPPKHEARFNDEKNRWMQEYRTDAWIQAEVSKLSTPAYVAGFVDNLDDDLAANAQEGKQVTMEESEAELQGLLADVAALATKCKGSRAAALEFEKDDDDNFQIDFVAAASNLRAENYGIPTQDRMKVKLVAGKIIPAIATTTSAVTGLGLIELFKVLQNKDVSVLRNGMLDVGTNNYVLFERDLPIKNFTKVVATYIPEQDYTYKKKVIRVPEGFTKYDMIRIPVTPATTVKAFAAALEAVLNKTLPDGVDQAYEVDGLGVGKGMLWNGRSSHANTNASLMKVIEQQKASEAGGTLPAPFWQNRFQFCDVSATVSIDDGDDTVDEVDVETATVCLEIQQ

[3] = molecular target: AMP-activated protein kinase, AMPK (Homo sapiens) (UniProt P54646+O43741+P54619+Q9UGJ0+Q9Y478+Q13131+Q9UGI9); test: AMP-dependent Kinase enzyme assay. An in vitro enzyme assay that detects ADP turnover that is directly proportional to AMPK activity. This uses naive AMPK that is activated during the assay with MK-8722; type: functional; conditions: 30 µM
[4] = molecular target: Sialic acid-binding Ig-like lectin 9 (Homo sapiens) (UniProt Q9Y336); test: Hs-Siglec9 ALPHAscreen SOP 20170721; conditions: 10 µM
Trypanosoma cruzi = test: Trypanosoma cruzi phosphomannomutase and mannose-1-phosphate guanylyltransferase assay; type: functional; conditions: 10 µM
[5] = molecular target: T2, Arginase-2, mitochondrial (Homo sapiens) (UniProt P78540); test: in vitro enzyme assay to detect the production of urea directly proportional to the activity of Arginase II; type: functional; conditions: 33.3 µM; note: in the data most compounds retested in dose-response had high values
T2 sequence (whole entry): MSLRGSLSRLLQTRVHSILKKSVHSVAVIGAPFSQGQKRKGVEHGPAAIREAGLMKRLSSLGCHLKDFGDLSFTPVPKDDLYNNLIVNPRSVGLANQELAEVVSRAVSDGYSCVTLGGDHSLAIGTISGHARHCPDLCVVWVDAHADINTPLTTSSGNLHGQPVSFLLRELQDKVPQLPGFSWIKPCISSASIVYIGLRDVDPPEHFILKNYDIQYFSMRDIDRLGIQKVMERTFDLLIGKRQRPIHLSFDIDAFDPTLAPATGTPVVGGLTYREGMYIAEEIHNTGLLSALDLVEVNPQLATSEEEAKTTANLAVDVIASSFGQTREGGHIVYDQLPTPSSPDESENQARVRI

[6] = molecular target: T3, Proteasome subunit beta (Trypanosoma cruzi) (UniProt O96673); test: Trypanosoma cruzi proteasome chymotrypsin-like activity (TcProtChymo) assay.; note: in the data most compounds retested in dose-response had high values; type: functional; conditions: 9.37 µM
T3 sequence (whole entry): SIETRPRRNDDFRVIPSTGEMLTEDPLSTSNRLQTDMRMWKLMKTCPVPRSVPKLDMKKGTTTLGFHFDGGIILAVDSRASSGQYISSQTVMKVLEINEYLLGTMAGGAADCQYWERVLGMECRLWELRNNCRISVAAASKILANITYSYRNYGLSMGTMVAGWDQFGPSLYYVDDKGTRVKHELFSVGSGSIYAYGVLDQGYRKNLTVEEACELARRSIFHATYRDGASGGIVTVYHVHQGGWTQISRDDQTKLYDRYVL

Homo sapiens = organism: Homo sapiens; test: To identify inhibition of the IFN signalling (Jak-Stat) pathway via expression of an eGFP reporter gene under the control of an IFN-stimulated response element (ISRE) containing MxA promoter.; type: functional; conditions: 30 µM
[7] = molecular target: T4, Tyrosyl-tRNA synthetase, putative (Trypanosoma cruzi (strain CL Brener)) (UniProt Q4DSP6); test: Trypanosoma cruzi tyrosyl tRNA synthetase (TcYRS) _High Tyrosine SOP; type: functional; conditions: 30 µM; note: in the data most compounds retested in dose-response had high values
T4 sequence (whole entry): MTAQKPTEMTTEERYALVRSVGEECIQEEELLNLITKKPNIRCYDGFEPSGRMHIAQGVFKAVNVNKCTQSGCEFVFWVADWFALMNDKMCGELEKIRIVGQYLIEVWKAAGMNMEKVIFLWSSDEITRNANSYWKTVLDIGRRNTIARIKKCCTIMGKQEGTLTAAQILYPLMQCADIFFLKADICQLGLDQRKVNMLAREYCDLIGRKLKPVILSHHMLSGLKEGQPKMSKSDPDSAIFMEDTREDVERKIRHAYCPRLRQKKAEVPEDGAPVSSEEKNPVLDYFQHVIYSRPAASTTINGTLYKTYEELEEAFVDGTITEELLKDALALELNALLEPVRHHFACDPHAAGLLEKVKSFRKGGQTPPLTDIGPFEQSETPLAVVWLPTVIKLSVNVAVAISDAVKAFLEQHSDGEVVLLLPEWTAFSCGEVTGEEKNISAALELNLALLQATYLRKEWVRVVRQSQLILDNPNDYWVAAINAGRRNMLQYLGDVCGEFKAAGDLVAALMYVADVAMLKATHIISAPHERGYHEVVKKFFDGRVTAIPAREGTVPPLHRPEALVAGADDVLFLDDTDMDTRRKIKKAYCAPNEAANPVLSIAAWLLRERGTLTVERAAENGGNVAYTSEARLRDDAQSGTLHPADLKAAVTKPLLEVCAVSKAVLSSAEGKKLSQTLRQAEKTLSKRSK

[8] = molecular target: T4, Tyrosyl-tRNA synthetase, putative (Trypanosoma cruzi (strain CL Brener)); test: Trypanosoma cruzi tyrosyl tRNA synthetase (TcYRS) SOP; type: functional; conditions: 30 µM
[9] = molecular target: Chromo domain-containing protein 1 (Saccharomyces cerevisiae (strain ATCC 204508 / S288c) (Baker's yeast)) (UniProt P32657); test: ScCHD-1 Enzyme Inhibition Assay; type: functional; conditions: 30 µM; note: in the data most compounds retested in dose-response had high values
Chromo domain-containing protein 1 (Saccharomyces cerevisiae (strain ATCC 204508 / S288c) (Baker's yeast)), sequence (P32657 whole entry, the tested form may be a part): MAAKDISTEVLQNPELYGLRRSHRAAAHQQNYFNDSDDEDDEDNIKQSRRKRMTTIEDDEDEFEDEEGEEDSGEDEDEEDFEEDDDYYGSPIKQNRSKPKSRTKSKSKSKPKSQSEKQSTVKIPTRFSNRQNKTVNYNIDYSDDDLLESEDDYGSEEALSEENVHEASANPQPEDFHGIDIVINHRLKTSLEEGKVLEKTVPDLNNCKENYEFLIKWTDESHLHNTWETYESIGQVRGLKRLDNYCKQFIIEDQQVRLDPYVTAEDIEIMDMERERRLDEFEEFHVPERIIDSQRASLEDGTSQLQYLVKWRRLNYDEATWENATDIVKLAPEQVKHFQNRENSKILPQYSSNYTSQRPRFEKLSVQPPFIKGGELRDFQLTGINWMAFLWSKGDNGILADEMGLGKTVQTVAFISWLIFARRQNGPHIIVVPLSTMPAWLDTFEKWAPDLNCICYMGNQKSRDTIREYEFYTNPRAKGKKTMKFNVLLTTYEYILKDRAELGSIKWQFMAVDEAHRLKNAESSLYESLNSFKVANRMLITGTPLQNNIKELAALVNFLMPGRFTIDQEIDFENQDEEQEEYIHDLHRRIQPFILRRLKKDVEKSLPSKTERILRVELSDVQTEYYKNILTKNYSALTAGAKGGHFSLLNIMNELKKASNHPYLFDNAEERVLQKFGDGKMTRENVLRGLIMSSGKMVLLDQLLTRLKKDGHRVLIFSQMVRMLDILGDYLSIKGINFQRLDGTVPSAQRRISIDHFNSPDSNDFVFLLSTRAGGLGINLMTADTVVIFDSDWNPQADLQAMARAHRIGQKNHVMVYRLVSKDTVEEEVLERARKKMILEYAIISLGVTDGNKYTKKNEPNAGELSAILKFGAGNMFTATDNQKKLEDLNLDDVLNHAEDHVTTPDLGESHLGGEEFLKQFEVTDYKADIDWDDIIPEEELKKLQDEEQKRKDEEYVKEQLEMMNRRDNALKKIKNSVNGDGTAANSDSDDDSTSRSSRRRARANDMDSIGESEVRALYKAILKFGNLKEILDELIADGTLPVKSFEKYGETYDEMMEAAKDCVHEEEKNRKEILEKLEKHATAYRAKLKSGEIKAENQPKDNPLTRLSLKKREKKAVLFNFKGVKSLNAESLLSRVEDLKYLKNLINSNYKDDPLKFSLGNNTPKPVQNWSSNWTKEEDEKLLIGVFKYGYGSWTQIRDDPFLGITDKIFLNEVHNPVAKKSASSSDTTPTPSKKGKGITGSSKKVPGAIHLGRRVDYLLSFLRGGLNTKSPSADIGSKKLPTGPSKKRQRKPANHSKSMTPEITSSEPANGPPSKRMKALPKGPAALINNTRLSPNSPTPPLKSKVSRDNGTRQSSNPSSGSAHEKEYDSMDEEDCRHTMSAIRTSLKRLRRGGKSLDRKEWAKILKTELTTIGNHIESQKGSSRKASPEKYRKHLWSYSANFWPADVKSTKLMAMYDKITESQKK

Sialic acid-binding Ig-like lectin 9 (Homo sapiens), sequence (Q9Y336 whole entry): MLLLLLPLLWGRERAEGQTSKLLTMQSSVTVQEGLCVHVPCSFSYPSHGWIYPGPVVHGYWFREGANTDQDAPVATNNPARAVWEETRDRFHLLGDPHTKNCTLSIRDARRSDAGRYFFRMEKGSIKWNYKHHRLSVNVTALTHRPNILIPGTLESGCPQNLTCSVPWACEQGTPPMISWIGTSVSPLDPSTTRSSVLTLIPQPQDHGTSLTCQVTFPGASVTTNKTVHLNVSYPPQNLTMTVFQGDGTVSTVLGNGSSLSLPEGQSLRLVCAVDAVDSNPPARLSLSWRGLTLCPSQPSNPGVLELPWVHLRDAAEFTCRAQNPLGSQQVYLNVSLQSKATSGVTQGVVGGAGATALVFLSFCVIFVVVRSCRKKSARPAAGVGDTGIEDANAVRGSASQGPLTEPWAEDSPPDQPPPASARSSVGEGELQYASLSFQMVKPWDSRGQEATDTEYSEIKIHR
Protein translocase subunit SecA (Escherichia coli (strain K12)), sequence (P10408 whole entry): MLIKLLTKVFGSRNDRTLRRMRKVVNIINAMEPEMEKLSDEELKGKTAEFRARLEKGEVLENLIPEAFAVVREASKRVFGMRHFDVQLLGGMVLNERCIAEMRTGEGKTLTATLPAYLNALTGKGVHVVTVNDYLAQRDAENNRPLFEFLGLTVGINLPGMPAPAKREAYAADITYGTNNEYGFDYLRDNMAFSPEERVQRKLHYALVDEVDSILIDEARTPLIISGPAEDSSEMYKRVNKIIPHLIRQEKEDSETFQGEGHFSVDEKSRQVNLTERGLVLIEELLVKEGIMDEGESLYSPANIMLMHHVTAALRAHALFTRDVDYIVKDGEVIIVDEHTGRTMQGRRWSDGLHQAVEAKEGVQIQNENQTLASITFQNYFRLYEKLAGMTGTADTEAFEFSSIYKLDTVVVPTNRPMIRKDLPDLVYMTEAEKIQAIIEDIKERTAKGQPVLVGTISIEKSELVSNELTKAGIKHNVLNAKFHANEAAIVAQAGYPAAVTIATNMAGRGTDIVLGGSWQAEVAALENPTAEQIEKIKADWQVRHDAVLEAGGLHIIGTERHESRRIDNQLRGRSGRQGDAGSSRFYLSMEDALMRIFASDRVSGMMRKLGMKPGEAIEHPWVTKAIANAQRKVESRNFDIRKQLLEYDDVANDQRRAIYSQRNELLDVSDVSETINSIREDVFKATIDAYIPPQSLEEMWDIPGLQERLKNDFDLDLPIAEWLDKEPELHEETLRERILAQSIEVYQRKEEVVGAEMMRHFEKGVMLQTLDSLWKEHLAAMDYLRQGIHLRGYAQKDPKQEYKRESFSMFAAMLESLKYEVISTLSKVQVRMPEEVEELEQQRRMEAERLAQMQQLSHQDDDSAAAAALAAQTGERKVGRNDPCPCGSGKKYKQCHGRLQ

| SMILES | Percent Effect [1] [%] | Percent Effect [2] [%] | Percent Effect [3] [%] | Percent Effect [4] [%] | Percent Effect (Trypanosoma cruzi) [%] | Percent Effect [5] [%] | Percent Effect [6] [%] | Percent Effect (Homo sapiens) [%] | Percent Effect [7] [%] | Percent Effect [8] [%] | Percent Effect [9] [%] |
| --- | --- | --- | --- | --- | --- | --- | --- | --- | --- | --- | --- |
| Cc1nc(-c2ccsc2)ccc1C(=O)NCCN1CCOCC1 | -6.91 | 10.5 | -3.72 | 7.24 | 4.32 | -0.383 | 8.02 | 1.25 | 6.37 | 19.5 | -8.61 |
| CC(C)c1nc2c(n1C)CCN(CC(=O)Nc1nccs1)C2 | -4.97 | 15.6 | 1.78 | -4.17 | -0.686 | 3.58 | 15.3 | -3.14 | 9.52 | 21.2 | -18 |
| Cc1ccoc1C(=O)N1CCOCC2(CCN(c3ncccn3)C2)C1 (stereo unspecified) | -3.09 | 5.41 | -4.43 | 21.7 | 5.57 | 13.2 | 9.01 | 10.4 | 7.53 | 21 | -6.03 |
| Cc1ccc(S(=O)(=O)NC(=O)c2cccc(OCC(N)=O)c2)s1 | -3.68 | 20.2 | -5.82 | -5.61 | 0.0944 | 4.18 | 12 | 4.54 | 6.4 | 13.9 | -5.68 |
| COc1cc(NC(=O)Cn2ccc3sc(C)cc3c2=O)cc(OC)c1 | 0.749 | 0 | 8.38 | 5.78 | -5.42 | 17.4 | 7.49 | 2.45 | 1.06 | 11.5 | -0.379 |
| CC(NC(=O)CCc1cccs1)c1nnc2n1CCC2 (stereo unspecified) | -4.31 | 2.7 | -7.36 | 7.21 | 1.95 | -0.554 | 7.18 | -0.332 | 5.94 | 18.3 | 1.69 |
| Cc1ncsc1C(=O)NCCOc1ncc(Cl)cc1Cl | -6.27 | 5.41 | 1.84 | 0.223 | 0.977 | 4.17 | 11.1 | 25.4 | 10.9 | 11 | -5.96 |
| CCn1nc(C)c2ncnc(NCCCN3CCOCC3)c21 | -5.99 | 9.33 | -3.7 | 9.5 | 0.786 | -2.64 | 12.2 | -4.74 | 5.29 | 12.8 | -10.7 |
| COC1CCCN(C(=O)Nc2nc(C)n(C)n2)C1 (stereo unspecified) | -4.33 | 8 | -6.08 | 5.49 | 1.27 | 1.56 | 11.2 | 14.3 | 6.01 | 6.17 | -6.37 |
| CN(CC(=O)N1CCC(C(O)c2ccccc2)CC1)c1cnccn1 (stereo unspecified) | -0.515 | 10.8 | -0.406 | 9.65 | -0.279 | -2.77 | 8.62 | 13.4 | 5.94 | 23.2 | -7.9 |
| CC(C)CNC(=O)c1c(-n2cnnn2)sc2c1CCC2 | -4.85 | 13.2 | 3.3 | 0.76 | 0.0974 | 0 | 10.4 | -15.7 | 2.13 | 15.6 | -4.29 |
| N#Cc1cccc(CS(=O)(=O)NCC(O)Cc2ccccc2)c1 (stereo unspecified) | -4.15 | -2.67 | 0.717 | 0.263 | 0.682 | -3.12 | 1.4 | 6.52 | 0.546 | 3.7 | 1.24 |
| COc1ccccc1[C@@H]1CN(C(=O)c2csc(C)n2)C[C@H]1C(=O)O | -2.85 | 1.39 | -3.07 | -2.56 | -0.0972 | 5.3 | 16.7 | -4.31 | 12.6 | 17.9 | -3.19 |
| Cc1cc(C(=O)N2CC[C@@H]3CN(S(C)(=O)=O)CCO[C@@H]3C2)c(C)o1 | -2.68 | 13.5 | 1.13 | -7.58 | -3.62 | 2.87 | 25.6 | -7.91 | 4.32 | 15.4 | -2.64 |
| Fc1cnc(N2CCC3(COCc4cnc(NCC5CC5)nc43)C2)nc1 (stereo unspecified) | 2.14 | -2.74 | 27.5 | 4.49 | -1.59 | 2.4 | 4.88 | -6.32 | 1.04 | 3.7 | 2.6 |
| CCSCC(C)NCc1nncn1C1CCCCC1 (stereo unspecified) | -0.842 | 6.94 | -1.51 | -1.31 | 2.23 | 0.883 | 16 | -2.28 | 11.6 | 20.5 | -4.13 |
